Rtt109 HAT inh: blocks Candida albicans Rtt109/Vps75 acetyltransferase activity; Q5AAJ8; AID 540336; 330,000 compounds, 0.16% hits; inhibition, % at 34.9 µM; purified Rtt109/Vps75, ThioGlo CoA-SH fluorescence, 4 h;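 active = inhibition of at least 50% in every replicate; inconclusive = best replicate reaches 50% inhibition but some replicates fall short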
ABHD5-PLIN5 inh: inhibitors of human ABHD5-perilipin-5 interaction; 360,000 compounds, 0.78% hits; Split G. princeps luciferase complementation, luminescence, 4 h; inhibition, % at 4 µM; Q00G26+Q8WTS1;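 active = inhibition above the mean inhibition across every tested compound plus 3 SD, cut at about 22% in these data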;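 also: 0% = DMSO only wells and the 100% control is not disclosed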
DAGLB inhibitor: diacylglycerol lipase beta (human) inhibition; HEK293T DAGLB membrane lysate, EnzChek fluorogenic substrate; inhibition, % at 5.17 µM; Q8NCG7; AID 504411; 340,000 compounds, 0.059% hits; in the data active = inhibition above about 34%;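 also: 0% = enzyme with vehicle and 100% = wells lacking enzyme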
Myeloid diff 2: compounds promoting myeloid differentiation; ER-HoxA9 myeloid progenitors, lysozyme-GFP differentiation, flow cytometry; 360,000 compounds, 1% hits; calls only at 10 µM;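 active = normalized GFP-positive differentiation at or above the plate's own cutoff, the solvent-only control mean plus 3 SD; inconclusive = no clear call, values can overlap the other calls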;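 also: cells exposed to compound for four days before flow analysis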
sPLA2-III inh: Blocks human group III sPLA2 activity; Q9NZ20; inhibition, % at 12.2 µM; 370,000 compounds, 0.56% hits; QFRET BODIPY PC-A2 liposome hydrolysis, fluorescence;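 active = inhibition above mean plus 3 SD of compounds lying within the high and low control bounds, cut at about 19% in these data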;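 also: 0% = median of test compound wells and 100% = no enzyme DMSO wells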
Target sequence (Q9NZ20 whole entry, looked up): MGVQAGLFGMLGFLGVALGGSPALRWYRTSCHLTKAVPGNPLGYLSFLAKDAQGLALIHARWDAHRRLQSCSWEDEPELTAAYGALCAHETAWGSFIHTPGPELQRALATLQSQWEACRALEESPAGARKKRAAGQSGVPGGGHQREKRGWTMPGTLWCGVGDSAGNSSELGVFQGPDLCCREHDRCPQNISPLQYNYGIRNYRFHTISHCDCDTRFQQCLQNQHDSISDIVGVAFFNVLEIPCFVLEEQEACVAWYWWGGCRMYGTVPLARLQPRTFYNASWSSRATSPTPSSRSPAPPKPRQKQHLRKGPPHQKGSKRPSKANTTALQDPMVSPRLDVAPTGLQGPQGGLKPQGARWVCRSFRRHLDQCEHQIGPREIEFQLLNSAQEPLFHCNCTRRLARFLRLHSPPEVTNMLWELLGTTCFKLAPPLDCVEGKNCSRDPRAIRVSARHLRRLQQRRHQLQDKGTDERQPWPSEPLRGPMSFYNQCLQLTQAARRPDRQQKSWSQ
H9c2 protect: protects H9c2 cardiomyocytes from peroxide injury | H2O2 injury protection, ATPLite, 2 h | protection from H2O2 cell death, % at 20 µM | 360,000 compounds, 0.63% hits | AID 588492;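 active = compounds giving at least 50% protection of heart cells from peroxide-induced death in the single-dose screen, raw or plate-pattern-corrected value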;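 also: 0% = DMSO wells with peroxide and 100% = DMSO wells without peroxide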
sPLA2 confirm: human GIII-sPLA2 inhibition, confirmation; AID 743280; recombinant hGIII-sPLA2, BODIPY PC-A2 QFRET fluorescence; inhibition, % at 12.2 µM; 2,000 compounds, 34% hits; shares compounds with sPLA2-III inh;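 active = mean inhibition across triplicates above the hit cutoff set in the earlier primary screen, cut at about 19% in these data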;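 also: 0% = enzyme with DMSO and 100% = DMSO wells lacking enzyme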
535nm interf: counter-screen for HGIII-sPLA2 inhibitors: 535nm fluorescence interference. 2,000 compounds, 8.5% hits. inhibition, % at 12.2 µM. shares compounds with sPLA2-III inh. BODIPY FL product fluorescence interference, QFRET. AID 743282;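 active = average inhibition above the solvent-only control mean plus 3 SD, cut at about 6% in these data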;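 also: 0% = DMSO with substrate plus product and 100% = DMSO with substrate alone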
The depositor's hits bear a star; i = inactive; ? = inconclusive; . = no result given. Sampled rows, rich in hits. Any-hit rate of the full collection: about 2.9%.

SMILES	Rtt109 HAT inh	ABHD5-PLIN5 inh	DAGLB inhibitor	Myeloid diff 2	sPLA2-III inh	H9c2 protect	sPLA2 confirm	535nm interf
Cc1ccc2nc(-c3cccnc3)cc(C(=O)Nc3ccccc3[N+](=O)[O-])c2c1	-10.6	7.2	-0.3	i	5.6	-2.7	.	.
O=C(COc1ccc(Br)cc1)NNC(=S)NC(=O)c1ccccc1[N+](=O)[O-]	8.3	1.4	6.0	i	23.4*	18.4	42.9*	-14.6
COc1ccc(Cl)cc1-c1n[nH]c(=S)n1C	-8.3	-3.8	-0.2	i	24.0*	7.1	15.8	-1.8
CC(C)(C)S(=O)N1Cc2cc(CO)cc(-c3ccccc3)c2[C@H]1CCO (stereo partly specified)	-0.8	-4.2	-1.9	i	2.2	24.6	.	.
CC[C@]12c3[nH]c4cc(-c5ccco5)ccc4c3CCN1C(=O)[C@@H](CC(=O)NCc1ccc(OC)c(OC)c1)C[C@@H]2C(=O)N1CCN(C(=O)C2CC2)CC1	6.4	-0.1	1.5	i	-11.0	15.3	.	.
C[C@H](CO)N1C[C@H](C)[C@H](CN(C)S(=O)(=O)c2ccc3c(c2)OCCCO3)OCc2cnnn2CCCC1=O	.	-2.3	-3.2	i	-0.6	3.3	.	.
COc1ccc(Br)cc1CNc1ccc(N2CCOCC2)cc1	-1.7	-3.7	3.8	i	8.0	-3.3	.	.
Cc1ccc2nc(-c3ccc(Cl)cc3)c(CC3CCCCC3)n2c1	.	-8.7	.	i	-1.3	-6.5	.	.
O=C(NNC(=S)NC(=O)c1ccccc1[N+](=O)[O-])c1ccccc1O	-9.3	4.3	.	i	32.2*	7.9	14.0	-1.7
O=C(Nc1nc2ccccc2[nH]1)c1cccc(S(=O)(=O)N2CCOCC2)c1	7.2	-4.2	2.3	i	17.1	-1.1	.	.
Cc1nn(CCC(=O)NNC(=S)Nc2ccccc2)c(C)c1Br	-1.4	-1.5	3.8	i	13.0	2.0	.	.
Cc1ccccc1CC1(CO)CCCN(C(=O)c2ccccc2N(C)C)C1 (stereo unspecified)	-9.7	-5.0	-5.4	i	-8.6	5.6	.	.
N#Cc1ccc(C(=O)Nc2nc3ccccc3[nH]2)cc1	0.5	-6.3	0.5	?	22.9*	-12.2	18.6	0.2
Cc1ccc(OCC(=O)Nc2ccc3c(c2)C(=O)NC3=O)cc1	1.6	-8.8	0.8	i	2.6	-9.4	.	.
Cc1ccc(OCCN2CCN(C)CC2)c([N+](=O)[O-])c1	-3.2	-0.8	-1.4	i	22.2*	7.0	-1.0	-5.3
O=C(Nc1nc2ccccc2[nH]1)c1cc(F)cc(F)c1	-11.0	-5.0	-3.3	i	24.5*	0.3	20.9*	-1.8
O=C(Nc1csnn1)c1csnn1	4.1	-4.3	-1.2	i	19.9*	0.9	1.9	-5.6
COc1ccc(C(=O)NNC(=O)COc2ccc(Cl)cc2)c(OC)c1	-9.2	1.2	1.1	i	25.4*	-0.6	12.4	-6.8
Cc1ccccc1NC(=O)c1c(C)[nH]c(=S)c(C#N)c1-c1ccco1	2.9	-0.5	7.4	i	20.5*	2.8	20.5*	2.1
CCOC(=O)N1CCN(C(=O)C2CCN(S(=O)(=O)N3CCC4(CC3)OCCO4)CC2)CC1	6.7	2.6	-0.3	i	2.4	-2.9	.	.
CCCCOc1ccc(C(C)NC(=O)C2CCCN(S(=O)(=O)CCC)C2)cc1 (stereo unspecified)	-7.3	-7.0	-0.2	i	19.5*	-1.0	-4.4	-19.0
O=C1c2ccccc2C(=O)N1c1nccs1	-6.3	7.5	0.0	i	7.2	1.2	.	.
COc1cccc(CNC(=O)[C@@H]2CCCN2C(=O)[C@@H]2CCCN2C(=O)c2ccc(Cl)cc2)c1	.	-1.4	.	i	3.9	.	.	.
Cc1ccc(CSCC(=O)Nc2ccccc2F)cc1	-5.9	-3.4	-9.2	i	1.0	-2.4	.	.
CN(C)/C=C1/N=C(c2ccccc2)OC1=O	19.6	6.3	-0.8	i	-1.9	-1.1	.	.
SMILES	Rtt109 HAT inh	ABHD5-PLIN5 inh	DAGLB inhibitor	Myeloid diff 2	sPLA2-III inh	H9c2 protect	sPLA2 confirm	535nm interf
Cc1occc1C(=O)NNC(=S)Nc1ccccc1C(F)(F)F	-5.0	-2.4	0.3	i	21.4*	-3.3	26.6*	-4.2
CCCCC(=O)NC(NC(=S)N1CCOCC1)C(Cl)(Cl)Cl (stereo unspecified)	-9.3	0.2	-0.5	i	1.3	7.7	.	.
C=CCN=c1scc(-c2ccc(F)cc2)n1/N=C/c1ccccn1	-1.6	-3.0	-4.5	i	5.1	-9.2	.	.
CC(C)(C)NC(=O)c1cccc2c1OC(C)(C)C2	-11.0	-5.1	-2.1	i	23.9*	-0.9	6.2	-9.2
CNC(=S)NNC(=O)c1oc2nc(-c3ccccc3)cc(C)c2c1N	-5.0	-12.8	-0.6	i	25.1*	-4.3	18.2	-2.5
CC[C@]12c3[nH]c4ccc(Cl)cc4c3CCN1C(=O)[C@@H](CC(=O)NCCCn1ccnc1)C[C@@H]2C(=O)N1CCN(C(=O)C2CC2)CC1	0.2	4.8	-0.9	i	4.6	6.2	.	.
O=C(Nc1nc2ccccc2[nH]1)c1ccc(F)c(S(=O)(=O)N2CCOCC2)c1	11.2	0.7	0.2	i	21.2*	-8.3	9.4	-3.8
CC1CCCC(NC(=O)COC(=O)/C=C/c2ccc([N+](=O)[O-])cc2)C1C (stereo unspecified)	2.4	-8.1	-0.2	i	19.4*	2.5	-6.5	-10.8
CN(C)S(=O)(=O)c1cccc(NC(=S)NCCc2ccccn2)c1	.	1.4	-0.1	i	-2.6	-9.9	.	.
COc1ccccc1NC(=S)NNC(=O)c1ccccc1Br	.	-7.6	1.9	i	22.1*	-5.9	19.0	-0.3
O=c1c2cc([N+](=O)[O-])cc([N+](=O)[O-])c2[nH]n1-c1ccccc1	2.4	5.3	32.9	i	20.9*	0.2	26.8*	5.0
